Most compounds without a hit are left out; they make up all but 2.6% or so of the library.
ABHD5 PLIN5 PPI: ABHD5-PLIN5 interaction inhibitors, primary screen, cell lysate, split luciferase complementation, luminescence; Perilipin-5 (Homo sapiens) + 1-acylglycerol-3-phosphate O-acyltransferase ABHD5 (Homo …; AID 602281, 2012; inhibition, % at 4 µM; hit rate 0.78% among 360,000; Split G. princeps luciferase complementation, 4 h;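 active = inhibition above the mean inhibition across every tested compound plus 3 SD, cut at about 22% in these data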;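 also: 0% = DMSO only wells and the 100% control is not disclosed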
TLR9-MyD88 inh: inhibitors of TLR9-MyD88 association in cells, primary screen, cell-based, CHO, BLA complementation, fluorescence; Toll-like receptor 9 (Homo sapiens) + Myeloid differentiation primary response protein …; CCF4 FRET ratio; inhibition, % at 4.98 µM; hit rate 0.21% among 340,000;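 active = inhibition above the mean over all tested compounds plus 3 SD, cut at about 21% in these data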;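 also: 0% = DMSO only wells and 100% = clavulanate BLA inhibitor control wells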
Target sequence (Q99836 whole entry, looked up): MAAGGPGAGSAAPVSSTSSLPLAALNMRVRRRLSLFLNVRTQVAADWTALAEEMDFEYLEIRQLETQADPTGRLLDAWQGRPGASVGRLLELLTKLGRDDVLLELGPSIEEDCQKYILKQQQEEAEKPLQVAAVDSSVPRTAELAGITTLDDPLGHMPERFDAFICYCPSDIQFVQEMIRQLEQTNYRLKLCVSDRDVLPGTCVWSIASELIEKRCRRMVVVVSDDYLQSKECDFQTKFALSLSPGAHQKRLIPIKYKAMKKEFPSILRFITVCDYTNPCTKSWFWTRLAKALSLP
Target sequence (Q9NR96 whole entry, looked up): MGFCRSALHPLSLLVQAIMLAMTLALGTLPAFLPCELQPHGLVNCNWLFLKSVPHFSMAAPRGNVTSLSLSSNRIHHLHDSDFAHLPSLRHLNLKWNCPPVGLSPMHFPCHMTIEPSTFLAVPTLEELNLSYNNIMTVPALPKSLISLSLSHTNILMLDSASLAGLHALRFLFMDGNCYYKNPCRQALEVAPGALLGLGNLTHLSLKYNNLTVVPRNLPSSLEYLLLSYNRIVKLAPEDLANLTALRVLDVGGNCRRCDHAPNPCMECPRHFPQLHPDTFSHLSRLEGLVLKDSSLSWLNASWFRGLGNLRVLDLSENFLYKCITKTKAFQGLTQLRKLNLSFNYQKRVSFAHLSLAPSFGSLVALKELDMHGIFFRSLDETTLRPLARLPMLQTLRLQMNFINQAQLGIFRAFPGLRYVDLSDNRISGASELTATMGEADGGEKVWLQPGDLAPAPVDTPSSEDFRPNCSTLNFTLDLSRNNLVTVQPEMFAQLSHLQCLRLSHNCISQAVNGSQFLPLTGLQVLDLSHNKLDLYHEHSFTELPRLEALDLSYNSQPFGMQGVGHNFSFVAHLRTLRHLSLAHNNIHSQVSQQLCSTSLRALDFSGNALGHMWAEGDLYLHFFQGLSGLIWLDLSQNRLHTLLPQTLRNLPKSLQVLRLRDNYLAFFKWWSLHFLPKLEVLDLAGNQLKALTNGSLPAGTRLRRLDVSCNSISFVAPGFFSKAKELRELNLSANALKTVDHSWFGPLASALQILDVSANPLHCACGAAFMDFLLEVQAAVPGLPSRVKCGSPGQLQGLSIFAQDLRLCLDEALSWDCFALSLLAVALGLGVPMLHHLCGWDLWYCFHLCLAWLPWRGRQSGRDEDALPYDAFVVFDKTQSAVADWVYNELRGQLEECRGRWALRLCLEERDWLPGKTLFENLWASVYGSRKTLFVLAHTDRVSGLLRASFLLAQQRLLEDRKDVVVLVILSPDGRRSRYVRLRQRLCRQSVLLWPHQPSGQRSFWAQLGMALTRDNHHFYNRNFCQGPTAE
Granule exo inh: LAMP-1 surface exposure blockers, TALL-104 cells – cell-based, flow cytometry, MLPCN library, primary screen. hit rate 0.66% among 360,000. AID 651702, 2012. inhibition, % at 10 µM. TALL-104 LAMP-1 surface exposure; cells stimulated with thapsigargin and PMA;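 active = inhibition above about 55%, limit read from the data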
PRMT1 FP inh: PRMT1 methyltransferase inhibitors, primary screen, biochemical, fluorescence polarization; recombinant PRMT1, activity-based probe fluorescence polarization; hit rate 1.3% among 370,000; AID 652257, 2013; Protein arginine N-methyltransferase 1 (Homo sapiens), Q99873; inhibition, % at 2.79 µM;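 active = inhibition above about 21% made by adding two undisclosed values, limit read from the data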
TLR4-MyD88 BLA: inhibitors of TLR4-MyD88 association in cells, primary screen, cell-based, HeLa CL3-4, BLA complementation, FRET ratio. Toll-like receptor 4 (Homo sapiens) + Myeloid differentiation primary response protein …. HeLa CL3-4 TLR4/MyD88 BLA complementation. inhibition, % at 8.4 µM. hit rate 0.18% among 200,000; in the data active = inhibition above about 25%;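 also: 0% = vehicle and 100% = reference inhibitor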
NOD2-RIPK2 inh: NOD2-RIPK2 binding disruptors in cells, primary screen, fluorescence, CHO cells, BLA complementation. CCF4 ratio. hit rate 0.38% among 360,000. Receptor-interacting serine/threonine-protein kinase 2 (Homo sapiens), O43353. inhibition, % at 4.98 µM; in the data active = inhibition above about 21%;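 also: 0% = vehicle only and 100% = reference blocker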
PRMT1 inh conf: PRMT1 methyltransferase inhibitors, confirmation, biochemical, fluorescence polarization, triplicate; shares compounds with PRMT1 FP inh; recombinant His-PRMT1, activity-based probe fluorescence polarization; inhibition, % at 2.79 µM; hit rate 42% among 3,300; AID 687036, 2013;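 active = mean inhibition across replicates above the hit cutoff derived for the earlier primary screen, cut at about 22% in these data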
Starred values were filed as active, the others as inactive; nt = no result shown.

SMILES	ABHD5 PLIN5 PPI	TLR9-MyD88 inh	Granule exo inh	PRMT1 FP inh	TLR4-MyD88 BLA	NOD2-RIPK2 inh	PRMT1 inh conf
Cc1cc(C)c2nc(N(CCCN(C)C)C(=O)c3ccc4c(c3)CCCC4)sc2c1	nt	nt	nt	1	nt	nt	nt
Cc1cc(=O)[nH]c(SCn2nnc3ccccc3c2=O)n1	-14	-5	-4	31*	-2	-9	6
CC(C)OC(=O)N(C)C[C@H]1OCc2cn(nn2)CCCC(=O)N([C@@H](C)CO)C[C@@H]1C	nt	nt	nt	0	nt	nt	nt
COC(=O)[C@]12C[C@H](CC(=O)N3CCSCC3)C(=O)N(CCc3ccc(OC)c(OC)c3)C1=C[C@H](C(C)C)O[C@@H]2C1CC1	nt	nt	nt	5	nt	nt	nt
CCCN1CCc2c(sc(NC(=S)NC(=O)c3ccccc3)c2C#N)C1	-6	-5	-1	36*	-7	3	2
CC(C)NC(=O)N[C@H]1C[C@@H]2O[C@@H](CO)CC[C@@H]2O[C@@H]1CCc1ccc(-c2ccc(F)cc2)cc1	nt	nt	nt	2	nt	nt	nt
O=[N+]([O-])c1ccc(N=Cc2sc3ccccc3c2O)cc1	5	5	-5	49*	1	-8	6
CC(=O)OCC1=C(C(=O)O)N2C(=O)C(NC(=O)COc3ccc(F)cc3)C2SC1 (stereo not given)	-3	-13	2	37*	nt	2	48*
O=C(/C=C/c1ccccc1)CCN1CCCCC1	23*	-5	32	25*	nt	-2	50*
Cc1ccc2nc(/C(C#N)=C/c3ccc(-c4ccccc4C(=O)O)o3)[nH]c2c1	-3	2	8	-13	nt	10	nt
O=C(NCc1ccco1)O[C@H]1CC[C@@]23CCCN2C(=O)CCC[C@H]3C1	nt	nt	nt	3	nt	nt	nt
Cn1nnnc1Sc1ncnc2scc(-c3ccccc3C(F)(F)F)c12	9	-17	2	39*	nt	-6	14
COc1ccc(N/C=C2/Sc3ccccc3NC2=O)cc1	-6	-3	-8	33*	-8	-1	30*
CCSc1nnc([C@H](Cc2ccccc2)NC(=O)OC(C)(C)C)o1	-4	4	1	2	-5	7	nt
O=C(CCSc1ccc(Cl)cc1)c1cccs1	-5	0	27	48*	-9	-8	43*
O=C(CSC1=NCCS1)Nc1nc2c(s1)CCCC2	-18	-2	0	26*	-12	-3	32*
COC(=O)C1CSC2c3ccccc3C(=O)N12 (stereo not given)	-10	2	16	32*	nt	12	21
Cc1c([N+](=O)[O-])c(C(=O)Sc2ccc(Br)cc2)nn1C	-3	-8	24	50*	nt	-13	75*
Cc1ccc(NC2CC(=O)N(Cc3ccccc3)C2=O)cc1 (stereo not given)	-2	1	2	-3	-10	-5	nt
CCOC(=O)C1CSCCS(=O)(=O)N1Cc1ccc(C)cc1 (stereo not given)	nt	nt	nt	0	nt	nt	nt
N#CC1=C(S)N=C(N)C(c2nc(-c3ccccc3)cs2)C12CCCCC2 (stereo not given)	21	-6	-1	16	-5	0	nt
CCC(=O)OCCNc1cc(SCCC(=O)OC)c2nonc2c1[N+](=O)[O-]	-14	-5	2	11	-2	-9	nt
O=C(NC(=S)NC1CCSC1=O)c1ccccc1 (stereo not given)	-7	-1	-2	30*	5	-13	9
O=C(NC1CCCCCC1)c1ccc(CS(=O)(=O)Cc2ccccc2F)o1	2	-2	5	2	nt	5	nt
O=S1(=O)c2ccc(N3CC[C@H](O)C3)cc2OCCCN1C1CC1	nt	nt	nt	5	nt	nt	nt
Cc1sc(NC(=O)c2sc3nc4c(C)cccc4cc3c2N)c(C#N)c1C	-12	7	3	31*	25	-1	0
O=C(O)c1cc(N2N=C(C(F)(F)F)/C(=C/C=C/c3ccco3)C2=O)ccc1Cl	22*	-1	5	70*	3	-3	54*
CN1/C(=C\C(=O)c2cccnc2)Sc2ccccc21	-2	-3	-4	31*	-4	-2	1

Bioassay records from PubChem BioAssay.
